DAX1 inh-1: inhibitors of DAX1 repression of SF-1 activated StAR promoter. HEK293T StAR-luciferase reporter, SF-1/DAX-1 repression relief. inhibition, % at 6.8 µM. actives 1.1% (n = 370,000);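 active = inhibition above the mean over all tested compounds plus 3 SD, cut at about 3.6% in these data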;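 also: 0% = DAX-1 cells with DMSO and 100% = cells lacking DAX-1 with DMSO; higher inhibition means more luminescence from relief of DAX-1 repression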
DAX1 inh-2: inhibits human nuclear receptor DAX1; actives 0.99% (n = 340,000); HEK293 Gal4-DAX1 luciferase reporter, luminescence; inhibition, % at 6.75 µM; P51843;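 active = inhibition above the mean over all tested compounds plus 3 SD, cut at about 4.2% in these data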;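 also: 0% = DAX1-transfected cells with DMSO and 100% = empty-vector control cells with DMSO; inhibition shows as a rise in luminescence from relieved DAX1 repression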
Target sequence (P51843 207-470 limits assumed): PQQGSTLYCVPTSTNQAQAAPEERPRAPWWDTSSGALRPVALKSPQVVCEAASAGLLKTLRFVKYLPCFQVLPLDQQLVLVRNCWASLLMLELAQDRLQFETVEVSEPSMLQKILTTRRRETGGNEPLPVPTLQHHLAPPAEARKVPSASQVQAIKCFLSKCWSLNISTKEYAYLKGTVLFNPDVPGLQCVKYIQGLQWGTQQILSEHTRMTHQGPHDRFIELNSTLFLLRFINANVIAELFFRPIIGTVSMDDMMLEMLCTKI
ssDAF12 agonist: S. stercoralis DAF-12 activation, primary screen | activation, % at 6.8 µM | HEK293 ssDAF-12/GRIP1 lit1-tk-luc reporter, luminescence; % of 3 µM dafachronic acid response | actives 1% (n = 370,000) | AID 652126;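 active = activation above the mean over all tested compounds plus 3 SD, cut at about 0.9% in these data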;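 also: 0% = DMSO-only wells and 100% = 3 µM delta7-dafachronic acid wells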
hgDAF-12 ag: hgDAF-12 agonism, primary luciferase screen; HEK293 GAL4-hgDAF12 UAS-luciferase reporter, agonist luminescence; normalized to butyrate control; activation, % at 6.8 µM; actives 1.8% (n = 370,000);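 active = activation above a cutoff set at the mean of all screened compounds plus 3 SD, cut at about 10% in these data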;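 also: 0% = DMSO wells and 100% = sodium butyrate wells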
hcDAF12 agonist: activators of H. contortus DAF-12 nuclear receptor; HEK293 hcDAF-12 lit1-tk-luc reporter, luminescence; 0% DMSO, 100% Δ7-dafachronic acid; activation, % at 6.8 µM; actives 1.4% (n = 370,000);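 active = activation above the mean of all tested compounds plus 3 SD, cut at about 5.5% in these data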;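 also: 100% = response to 3 µM Δ7-dafachronic acid high control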
LXR ag: LXR-beta agonism as hcDAF-12 counter-screen; shares compounds with hcDAF12 agonist; HEK293 Gal4-LXR tk-luc reporter, luminescence, 24 h; normalized: DMSO 0%, positive control 100%; activation, % at 6.8 µM; 3,400 tested, under 10 active;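 active = mean percent activation of the reporter above a cutoff set as the average over tested compounds plus their standard deviation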
hcDAF12 conf: hcDAF-12 agonism, confirmation assay; HEK293 hcDAF-12 lit1-tk-luc reporter, luminescence; % of Δ7-dafachronic acid response; actives 61% (n = 3,400); shares compounds with hcDAF12 agonist; activation, % at 6.8 µM;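 active = mean activation across triplicate tests above the threshold derived from the earlier primary screen, cut at about 5.5% in these data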;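 also: 0% = DMSO only wells and 100% = 3 µM Δ7-dafachronic acid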
* marks the source's active call; other numbers are inactive results; · = not tested or not shown. Rows were chosen to be rich in hits. Some 4.1% of all compounds tested hit in one or more screens of this group.

SMILES	DAX1 inh-1	DAX1 inh-2	ssDAF12 agonist	hgDAF-12 ag	hcDAF12 agonist	LXR ag	hcDAF12 conf
S=C(Nc1ccc(Br)cc1)N1CCCC1	0	1	-2	1	7.4*	0	2
COc1ccc(Cl)cc1-c1nc(N)nc(N(C)C)n1	0	-1	-2	-2	-1	·	·
CC(/C=C/c1ccccc1F)=N\NC(=O)c1ccc(Cl)cc1	0	-1	-1	6	-1	·	·
O=[N+]([O-])c1ccc(/C=N/Nc2nc3ccccc3o2)cc1	0	0	-1	3	1	·	·
COc1ccc(-c2cc(CC3(C(=O)O)CCN(C(=O)OC(C)(C)C)CC3)on2)c(OC)c1	0	1	-1	2	-2	·	·
CCc1ccc(C2c3[nH]c4ccccc4c3CCN2C(=O)CN2CCN(CC)CC2)cc1 (configuration not stated)	0	-1	1	0	8.5*	0	4
CCCCc1nnn2c1C1c3cc(-c4cccnc4)ccc3CCN1C(=O)C2 (configuration not stated)	0	·	0	-8	-2	·	·
Cc1cc(O)c(C(=O)/C=C/c2ccccc2O)c(=O)o1	0	1	1	5	6.8*	0	3
O=C(N[C@H](Cc1ccccc1)C(=O)N1CCN(c2ccc(Cl)cn2)CC1)[C@H]1O[C@@H](n2ccc(=O)[nH]c2=O)[C@H](O)[C@@H]1O	0	·	-1	1	0	·	·
COC(=O)c1c(C)[nH]c(C(=O)NCc2ccco2)c1C	1	-1	-2	1	1	·	·
COc1ccccc1CNC(=O)C/C(C)=N/NC(=O)Cc1ccc(Cl)cc1	0	1	-1	3	1	·	·
O=c1oc2ccccc2c(Nc2cc3ccccc3cc2O)c1[N+](=O)[O-]	-1	-3	1.0*	17*	8.3*	1	14*
O=C(Nc1cccc(NC(=O)c2cccnc2)c1)c1cccnc1	·	0	·	·	·	·	·
CCc1cccc(NC(=O)Cn2c3[n+](c4ccc(C(F)(F)F)cc42)CCCCC3)c1	0	-1	-1	-5	0	·	·
COc1ccc(NC(=O)c2cc(-c3ccco3)on2)c(OC)c1	0	2	-1	-1	2	·	·
CCOC(=O)C1CCCN(CC(=O)Nc2cc(C)cc(C)c2)C1 (configuration not stated)	1	0	-1	1	0	·	·
CCc1ccc2c(c1)C(=O)c1ccccc1C2=O	1	0	2.5*	11*	8.0*	1	9.8*
CC(=O)c1cccc(NC(=O)/C(=C\c2cccnc2)NC(=O)c2ccc(C)cc2)c1	0	1	-1	1	0	·	·
O=C(CCSc1nc2ccccc2o1)N1CCOCC1	0	1	0	1	7.1*	0	3
CCN(CC)C(=O)CC[C@@H]1CC[C@]2(CCCN(Cc3cccnc3)C2)O1	1	·	-1	-1	-1	·	·
COc1ccc(CCNc2nc3ccccc3n3nnnc23)cc1OC	-1	4	0	7	7.7*	0	2
COC(=O)CN1C(c2cccc(Cl)c2)=Nc2ccc(Cl)cc2C1c1ccccc1 (configuration not stated)	0	0	-1	1	10*	0	2
NNc1nc2c(-c3ccc(Cl)cc3)nnn2c2ccccc12	2	5.8*	0	10	8.1*	1	14*
Cc1ccc(SCCC(=O)N2CCC(C(N)=O)CC2)cc1	0	1	-1	-1	1	·	·
O=C(COC(=O)CC1CCCC1)Nc1cc2c(cc1Cl)C(=O)c1ccccc1C2=O	3	2	0	7	9.1*	1	6.1*
SMILES	DAX1 inh-1	DAX1 inh-2	ssDAF12 agonist	hgDAF-12 ag	hcDAF12 agonist	LXR ag	hcDAF12 conf
COc1ccc(/C=N/N2C(C)CCCC2C)cc1O (configuration not stated)	1	0	0.9*	2	8.1*	0	7.4*
CCCCCCCCN1C(=O)[C@@H](CC(=O)NCc2cccc3ccccc23)C[C@@]2(C(=O)OC)C1=C[C@H](C1CCCC1)O[C@@H]2C	0	·	0	0	1	·	·
O=C(CSc1nnc(-c2cccnc2)n1Cc1ccco1)c1ccccc1	1	1	-1	-2	6.6*	0	2
COc1cc2c(cc1NC(=O)CSc1nnc(-c3cnccn3)n1-c1ccc(C)cc1)oc1ccccc12	-3	·	0	-1	1	·	·
Cc1nc2cc(OCc3cc(C(=O)NC(C)c4cnn(C)c4)no3)ccc2s1 (configuration not stated)	-1	0	-1	-2	-2	·	·
COc1ccc(C=C(C(C)=O)C(=O)c2ccccc2)cc1	-2	·	-1	4	-1	·	·
NS(=O)(=O)c1ccc(CCNc2nc3c(-c4cccc(F)c4)nnn3c3ccccc23)cc1	0	2	1.3*	0	7.1*	-1	1
O=C(CSc1nnc(Nc2ccccc2F)s1)c1cc2ccccc2o1	0	0	0	2	7.8*	0	3
COc1ccc([C@H]2C[C@H](O)[C@@H](n3cc(-c4ccc(F)cc4)nn3)CN2CC2CCCCC2)cc1	0	2	-1	-3	-1	·	·
S=C(Nc1ccccc1)c1nc2ccccc2s1	1	2	1.1*	12*	9.2*	1	8.9*
CN1CCCCC(NC(=O)c2cccs2)C1=O (configuration not stated)	0	·	-1	-1	-2	·	·
COC(=O)c1c(-c2ccc(C)cc2)csc1NC(=O)c1c(-c2ccccc2)noc1C	-1	·	-2	-5	-1	·	·
Cc1ccc(C(=O)NC(=S)Nc2cc(-c3nc4ccccc4s3)ccc2C)cc1	2	3	1.4*	12*	7.2*	1	6.0*
N#CCC[C@@H]1CC[C@]2(CCCN(C(=O)C3CCCC3)C2)O1	0	·	-1	3	-1	·	·
CCOC(=O)N1CCC(NC(=O)Cn2ncc3ccccc32)CC1	0	0	-1	1	-1	·	·
COc1ccc(C(=O)Nc2ccc(C3(C#N)CCCC3)cc2)cc1	0	2	-1	1	-1	·	·
Cc1ccc(Nc2nc(-c3cccnc3)cs2)cc1C	3	4.3*	3.8*	19*	20*	2	19*
COCCCN(Cc1cc(OC)c(OC)c(OC)c1)C(=S)Nc1cccc(Cl)c1	-2	0	-1	-3	-3	·	·
O=S(=O)(NCc1c(Cl)cccc1Oc1ccccc1)c1ccccc1	0	0	-1	-3	20*	0	-1
COC(=O)[C@]12C[C@H](CC(=O)N3CCCC3)C(=O)N(Cc3ccccc3)C1=C[C@H](C(C)(C)C)O[C@@H]2C	1	·	-1	0	-1	·	·
CCC[C@H]1[C@@H](OC(=O)N2CCCC2)CC[C@@]23CCCN2C(=O)CCC[C@@H]13	·	·	-1	3	-2	·	·
O=C1CCN(Cc2ccccc2)C=C1c1ccc2ccccc2c1	2	3	1.0*	11*	9.4*	1	7.0*

Assay outcomes (PubChem)
